EPAC1 antagonist – EPAC1 (human) antagonism. AID 720709. 360,000 tested, 0.14% active. Potency, µM (top dose mostly 115 µM), inactives show at the top dose activity change, negative = inhibition, actives largely listed as inhibitors. EPAC1 GEF assay, Rap1b-BODIPY-GDP exchange fluorescence;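 further: plate controls were vehicle for no effect and positive control for full effect; nearly all actives have a fitted effect of over 50% in size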
EPAC1 ag – EPAC1 (human) agonism. 360,000 tested, 0.073% active. AID 720707. Potency, µM (titrated, usually from 154 µM), without a hit: top-dose activation, actives largely listed as activators. EPAC1 agonist qHTS, biochemical assay; response scale: 100% = response to 6.5 mM cAMP; further: nearly all actives have a fitted effect of over 60% in size
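Fluorescent GDP-exchange assay: 100 nM EPAC1 with 250 nM Rap1B preloaded with BODIPY-GDP and 50 uM GDP; compounds tested as concentration series, 5 min at room temperature, then read every 5 min for 30 min (ex 480/em 540 nm); normalized to 6.5 mM cAMP.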
EPAC2 antag – antagonists of human EPAC2; EPAC2 GEF exchange of Rap1B-BODIPY-GDP, fluorescence; 360,000 tested, 0.18% active; Potency, µM (series often up to 114 µM), inactives show top-dose activity, negative = inhibition, actives largely listed as inhibitors; AID 720708; further: on the % scale 0 is the no-effect control and ±100 the full control effect; nearly all actives have a fitted effect of over 45% in size
USP1-UAF1 inh – inhibitors of human USP1/UAF1 deubiquitinase; O94782; recombinant USP1/UAF1, Ub-Rhodamine cleavage fluorescence; Potency, µM (top dose mostly 57.1 µM), inactives show top-dose activity change, negative = inhibition, most hits filed as inhibitors; 390,000 tested, 0.23% active; AID 743255; further: on the % scale 0 is the no-effect control and ±100 the full control effect; nearly all actives have a fitted effect of over 60% in size
Target sequence (O94782 whole entry, looked up): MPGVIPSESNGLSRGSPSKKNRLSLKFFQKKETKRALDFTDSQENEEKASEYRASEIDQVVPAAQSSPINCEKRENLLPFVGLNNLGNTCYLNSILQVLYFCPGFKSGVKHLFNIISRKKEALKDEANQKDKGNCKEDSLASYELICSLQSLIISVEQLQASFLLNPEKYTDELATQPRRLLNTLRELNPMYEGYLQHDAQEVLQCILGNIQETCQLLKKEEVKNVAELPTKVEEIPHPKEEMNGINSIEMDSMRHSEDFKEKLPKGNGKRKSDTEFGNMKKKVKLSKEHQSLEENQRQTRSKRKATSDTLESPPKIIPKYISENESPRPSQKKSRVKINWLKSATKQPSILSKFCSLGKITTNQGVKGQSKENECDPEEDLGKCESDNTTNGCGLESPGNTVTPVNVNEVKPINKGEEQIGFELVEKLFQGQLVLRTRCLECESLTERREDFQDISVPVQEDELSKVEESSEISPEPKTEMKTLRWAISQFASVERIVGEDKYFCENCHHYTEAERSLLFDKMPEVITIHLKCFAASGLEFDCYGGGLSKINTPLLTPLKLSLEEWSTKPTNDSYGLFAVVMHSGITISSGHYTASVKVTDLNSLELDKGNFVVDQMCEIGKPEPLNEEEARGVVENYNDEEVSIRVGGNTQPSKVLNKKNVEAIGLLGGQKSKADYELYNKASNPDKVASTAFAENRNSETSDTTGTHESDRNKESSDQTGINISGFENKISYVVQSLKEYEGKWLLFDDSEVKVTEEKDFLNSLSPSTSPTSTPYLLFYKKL
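1 nM enzyme complex + cpd, 15 min RT; start with Ub-Rho 150nM final; kinetic fluorescence ex 480/em 540, 6 reads q60 s. Buffer 50mM HEPES pH 7.8, 0.5mM EDTA, 0.1 mg/ml BSA, 1mM TCEP, 0.01% Tween-20.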
VDR inh – vitamin D3 receptor (human) inhibition; AID 504847; VDR-SRC2-3 peptide fluorescence polarization, 2 h; P11473; Potency, µM, inactives show max response, negative = inhibition, hits mostly inhibitors; 400,000 tested, 0.93% active; further: on the % scale 0 is the no-effect control and ±100 the full control effect
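After 23 nl compound addition and a short centrifugation, plates sat for 2 hours at ambient temperature; polarization of fluorescence then indicated loss of VDR binding to peptide SRC2-3.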
EPAC2 agonist – EPAC2 (human) agonism; Q8WZA2; EPAC2 activation, biochemical qHTS; response scale: 100% = 6.5 mM cAMP response; Potency, µM (top dose mostly 154 µM), for the others: at the top dose activation, usual class: activators; 360,000 tested, 0.079% active; further: nearly all actives have a fitted effect of over 50% in size
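Compounds were added across a concentration range to EPAC2 (100 nM), RAP1B-BODIPY-GDP (250 nM) and GDP (50 uM). After 5 min at room temperature, fluorescence was recorded at 5-min intervals for 30 min.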
* marks the source's active call; other numbers are inactive results; u = inconclusive; x = no result given. A selection: hits, their analogues and other compounds. The true share with any hit is near 1.2%. The call rests on the fitted dose curve; in most records, active means well fitted curve in the direction sought with a large enough effect; inconclusive means small, poorly fitted or top-dose-only effect, or another doubt; inactive means no such curve, though single readings can be large; an effect the other way counts as inactive or inconclusive. Potency means the concentration at half of the fitted maximal effect.

SMILES	EPAC1 antagonist	EPAC1 ag	EPAC2 antag	USP1-UAF1 inh	VDR inh	EPAC2 agonist
O=[N+]([O-])c1cccc(SSc2cccc([N+](=O)[O-])c2)c1	-3.3%	-2.9%	3.0%	-14.8%	3.98µM*	8.9%
N#CC(C(=O)NCc1ccco1)c1nc2ccccc2nc1N1CCOCC1 (stereo unspecified)	79.4µM*	-33.2%	u	-3.7%	17.9%	16.1%
NS(=O)(=O)c1cccc(NC(=O)c2cccs2)c1	-0.6%	2.6%	-0.1%	u	25.1µM*	4.6%
CCc1cc[n+](C2=C([O-])c3ccccc3C(=O)/C2=N\S(=O)(=O)c2cccs2)cc1	u	-5.0%	-1.3%	17.8µM*	1.8%	-4.8%
CCOc1ccc(/C=C/c2[nH]c(=O)[nH]c(=O)c2[N+](=O)[O-])cc1	-10.5%	2.6%	0.8%	-10.2%	u	15.1%
CC[C@H](C)[C@H](NC(=O)[C@H](Cc1ccc(O)cc1)NC(=O)[C@H](Cc1cnc[nH]1)NC(=O)[C@H](CCCNC(=N)N)NC(=O)[C@H](CC(C)C)NC(=O)[C@H](C)NC(=O)[C@H](CO)NC(=O)[C@H](Cc1ccc(O)cc1)NC(=O)[C@H](Cc1ccc(O)cc1)NC(=O)[C@H](CCCNC(=N)N)NC(=O)[C@H](C)NC(=O)[C@H](CCSC)NC(=O)[C@H](CC(=O)O)NC(=O)[C@H](CCC(=O)O)NC(=O)[C@H](C)NC(=O)[C@@H]1CCCN1)C(=O)N[C@@H](CC(N)=O)C(=O)N[C@@H](CC(C)C)C(=O)N[C@H](C(=O)N[C@H](C(=O)N[C@@H](CCCNC(=N)N)C(=O)N[C@@H](CCC(N)=O)C(=O)N[C@@H](CCCNC(=N)N)C(=O)N[C@@H](Cc1ccc(O)cc1)C(N)=O)[C@@H](C)O)[C@@H](C)CC	x	x	x	x	3.2%	x
NC(=O)c1c(NC(=O)c2cccs2)sc2c1CCCCCC2	-11.8%	-12.9%	-2.4%	-10.2%	-4.2%	-1.4%
COCCN(CCOC)c1ncnc2c1c(-c1ccccc1)cn2-c1ccc(C)c(Cl)c1	x	x	x	-3.7%	0.2%	x
O=C(N/N=C/c1cc(Cl)cc(Cl)c1O)c1ccncc1	14.0%	0.4%	22.7%	31.6µM*	-18.6%	u
CS(=O)(=O)Oc1ccc2c(c1)O/C(=C\C=C\c1ccccc1)C2=O	-22.6%	-23.8%	-2.6%	-19.2%	-18.0%	5.7%
CCCc1cc(C(=O)Nc2sc(C(C)=O)c(C)c2C(=O)OCC)no1	11.4%	-17.1%	5.8%	-22.3%	-11.3%	-9.5%
COc1ccc2c(c1)CC/C(=C\c1ccc(C)o1)C2=O	-11.4%	8.1%	-19.6%	u	-27.8%	15.6%
CCOc1ccc(Cl)cc1CNCCCSc1nnnn1C	x	x	x	-1.9%	6.3%	x
COc1ccccc1CN1CCC2(CC1)CCN(S(=O)(=O)c1ccccc1)CC2	x	x	x	x	-2.0%	x
CC1C(=O)C(=O)C=CN1C (stereo unspecified)	x	x	x	x	-7.4%	x
COc1ccccc1/C=C/C=C1\Oc2c(ccc(O)c2CN(C)C)C1=O	33.6%	u	74.8%	25.1µM*	-12.0%	u
Cn1c(=O)c2c(c3ccccc31)OC(=O)CC2c1cccc(F)c1 (stereo unspecified)	x	x	x	-24.1%	1.5%	x
C=C(C)C(=O)c1ccc2c(c1)OCO2	x	x	x	x	-1.0%	x
Cc1ccc(S(=O)(=O)N2[C@@H](c3ccc(Br)cc3)C(C(=O)O)=CC[C@H]2c2ccc(C(C)C)cc2)cc1	56.2µM*	3.2%	u	-9.3%	u	4.6%
CCOC(=O)C1=C(C)NC(C)=C(C(=O)OCC)C1c1c(F)c(F)c(F)c(F)c1F	x	x	x	x	-5.6%	x
CN=c1sc2c(n1C)C(=O)c1ccccc1C2=O	7.2%	1.5%	-1.2%	15.8µM*	u	5.9%
O=C1C(=C(c2ccccc2)c2ccccc2)Nc2ccccc21	-8.2%	9.2%	-35.0%	-16.8%	-2.5%	6.31µM*
O=C(NCCc1nc2ccccc2n1Cc1c(F)cccc1Cl)c1ccco1	x	x	x	-26.1%	1.8%	x
O=S(=O)(NCc1ccccc1)c1ccc(S(=O)(=O)N(Cc2cccs2)CC2CCCO2)cc1 (stereo unspecified)	2.0%	13.4%	0.6%	-7.4%	-8.7%	39.8µM*
Cc1ccc(S(=O)(=O)N2C(c3ccc(Cl)c(Cl)c3)CC=C(C(=O)O)C2c2ccc(Cl)cc2)cc1 (stereo unspecified)	-10.4%	12.5%	63.1µM*	x	x	-7.0%
SMILES	EPAC1 antagonist	EPAC1 ag	EPAC2 antag	USP1-UAF1 inh	VDR inh	EPAC2 agonist
Cc1cc(C(=O)COC(=O)c2cccnc2Cl)c(C)n1CC1CCCO1 (stereo unspecified)	7.6%	-2.7%	-8.3%	-18.7%	89.1µM*	1.1%
O=C(CSc1cccc[n+]1[O-])CSc1cccc[n+]1[O-]	13.9%	-4.4%	1.7%	-16.8%	-8.5%	5.1%
COc1cc(/C=N/NC(=O)C(Cc2c[nH]c3ccccc23)NC(=O)OCC(C)C)cc([N+](=O)[O-])c1O (stereo unspecified)	-14.0%	-12.5%	0.6%	-22.4%	-10.7%	-8.9%
C[C@H](NC(=O)[C@@H](N)Cc1ccc(O)cc1)C(=O)NCC(=O)N[C@H]1CSSC[C@@H](C(=O)O)NC(=O)[C@H](CO)NC(=O)[C@H]([C@@H](C)O)NC(=O)[C@H](Cc2ccccc2)NC(=O)[C@H]([C@@H](C)O)NC(=O)[C@H](CCCCN)NC(=O)[C@@H](Cc2c[nH]c3ccccc23)NC(=O)[C@H](Cc2ccccc2)NC(=O)[C@H](Cc2ccccc2)NC(=O)[C@H](CC(N)=O)NC(=O)[C@H](CCCCN)NC1=O	x	x	x	x	8.6%	x
CCOC(=O)c1c(NC(=O)CN(C)C)sc(C(=O)N(CC)CC)c1C	11.4%	0.2%	11.2%	-16.9%	11.8%	11.1%
CC(=O)Nc1ccc(OC(C)=O)cc1	x	x	x	x	16.1%	x
O=C1CS(=O)(=O)N(Cc2ccc(F)cc2)c2ccccc21	3.2%	-17.8%	-25.6%	-28.8%	79.4µM*	2.8%

Screens (PubChem)
